Laboratory results from PubChem BioAssay AID1159580 (chemical genetic matrix, 2015).
The campaign covered roughly 5,500 compounds. About 2,000 (36%) were called active. About 18% were inconclusive and are not listed. No stated cut-off is given here; in the data, active means normalized growth mostly below about 0.91 (no sharp cut-off); inconclusive means no clear call, values can overlap the other calls; inactive means mostly above about 0.92. The list shows a part of the results.

Experiment: chemical genetic growth profiling, strain panel (AID 1159580);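 further: tested at 20 µM; growth read once vehicle control cultures reached saturation at 30 °C; 1 = growth at the plate median or of vehicle wells; lower values mean less growth of the strain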
Conditions: growth OD

Measured: normalized growth

O=c1c(O)c(-c2ccccc2)oc2ccc3occc3c12
inactive: S. cerevisiae deletion strains, locus YKL068W, hits give low values 0.962 | S. cerevisiae deletion strains, locus YKL085W, strain MDH1 (second series), hits give low values 0.937 | S. cerevisiae deletion strains, locus YKL085W, strain MDH1, hits give low values 0.937 | S. cerevisiae deletion strains, locus YKL190W, strain CNB1, hits give low values 0.941 | S. cerevisiae deletion strains, locus YKR026C, strain gcn3, hits give low values 0.954 | S. cerevisiae deletion strains, locus YKR091W, strain srl3, hits give low values 0.974 | S. cerevisiae deletion strains, locus YLL041C, strain sdh2, hits give low values 0.948 | S. cerevisiae deletion strains, locus YLR039C, strain RIC1, hits give low values 0.878 | S. cerevisiae deletion strains, locus YLR113W, strain HOG1, hits give low values 0.893 | S. cerevisiae deletion strains, locus YLR262C, strain YPT6, hits give low values 0.946 | S. cerevisiae deletion strains, locus YLR357W, strain rsc2, hits give low values 0.87 | S. cerevisiae deletion strains, locus YLR384C, strain iki3, hits give low values 0.954 | S. cerevisiae deletion strains, locus YML016C, strain PPZ1, hits give low values 0.939 | S. cerevisiae deletion strains, locus YMR231W, strain pep5, hits give low values 1 | S. cerevisiae deletion strains, locus YMR307W, strain GAS1, hits give low values 0.687 | S. cerevisiae deletion strains, locus YNL128W, strain TEP1, hits give low values 0.911 | S. cerevisiae deletion strains, locus YNL183C, strain NPR1, hits give low values 0.884 | S. cerevisiae deletion strains, locus YNL248C, strain rpa49, hits give low values 0.953 | S. cerevisiae deletion strains, locus YNL250W, strain rad50, hits give low values 0.921 | S. cerevisiae deletion strains, locus YNL322C, strain KRE1, hits give low values 0.954 | S. cerevisiae deletion strains, locus YNR049C, strain mso1, hits give low values 0.93 | S. cerevisiae deletion strains, locus YOL012C, strain htz1 1.09 | S. cerevisiae deletion strains, locus YOR061W, strain CKA2, hits give low values 0.935 | S. cerevisiae deletion strains, locus YOR069W, strain VPS5, hits give low values 0.932 | S. cerevisiae deletion strains, locus YOR231W, strain MKK1, hits give low values 0.909 | S. cerevisiae deletion strains, locus YPL241C, strain CIN2, hits give low values 0.966 | S. cerevisiae deletion strains, locus YPL256C, strain CLN2, hits give low values 0.982 | S. cerevisiae deletion strains, locus YPR141C, strain kar3, hits give low values 0.956
active: S. cerevisiae deletion strains, locus YJR075W, strain HOC1, hits give low values 0.861 | S. cerevisiae deletion strains, locus YKL009W, strain mrt4, hits give low values 0.793 | S. cerevisiae deletion strains, locus YKL160W, strain elf1, hits give low values 0.687 | S. cerevisiae deletion strains, locus YKR001C, strain vps1, hits give low values 0.772 | S. cerevisiae deletion strains, locus YLL001W, strain dnm1, hits give low values 0.657 | S. cerevisiae deletion strains, locus YLL026W, hits give low values 0.867 | S. cerevisiae deletion strains, locus YLR027C, strain aat2, hits give low values 0.795 | S. cerevisiae deletion strains, locus YLR058C, strain SHM2, hits give low values 0.854 | S. cerevisiae deletion strains, locus YLR102C, strain apc9, hits give low values 0.912 | S. cerevisiae deletion strains, locus YLR221C, strain rsa3, hits give low values 0.844 | S. cerevisiae deletion strains, locus YLR258W, strain gsy2, hits give low values 0.745 | S. cerevisiae deletion strains, locus YLR262C, strain YPT6 (second series), hits give low values 0.795 | S. cerevisiae deletion strains, locus YLR268W, strain sec22, hits give low values 0.77 | S. cerevisiae deletion strains, locus YLR320W, strain mms22, hits give low values 0.76 | S. cerevisiae deletion strains, locus YLR330W, strain CHS5, hits give low values 0.847 | S. cerevisiae deletion strains, locus YLR342W, strain FKS1 (second series), hits give low values 0.755 | S. cerevisiae deletion strains, locus YLR342W, strain FKS1, hits give low values 0.796 | S. cerevisiae deletion strains, locus YLR370C, strain arc18, hits give low values 0.768 | S. cerevisiae deletion strains, locus YLR371W, strain rom2, hits give low values 0.655 | S. cerevisiae deletion strains, locus YLR418C, strain cdc73, hits give low values 0.451 | S. cerevisiae deletion strains, locus YML032C, strain rad52, hits give low values 0.685 | S. cerevisiae deletion strains, locus YML120C, strain ndi1, hits give low values 0.753 | S. cerevisiae deletion strains, locus YML124C, strain tub3, hits give low values 0.899 | S. cerevisiae deletion strains, locus YMR058W, strain fet3, hits give low values 0.817 | S. cerevisiae deletion strains, locus YMR078C, strain ctf18, hits give low values 0.852 | S. cerevisiae deletion strains, locus YMR125W, strain sto1, hits give low values 0.877 | S. cerevisiae deletion strains, locus YMR129W, hits give low values 0.88 | S. cerevisiae deletion strains, locus YMR205C, strain PFK2, hits give low values 0.611 | S. cerevisiae deletion strains, locus YMR223W, strain ubp8, hits give low values 0.762 | S. cerevisiae deletion strains, locus YMR263W, strain SAP30, hits give low values 0.854 | S. cerevisiae deletion strains, locus YNL067W, strain RPL9B, hits give low values 0.863 | S. cerevisiae deletion strains, locus YNL071W, strain lat1, hits give low values 0.363 | S. cerevisiae deletion strains, locus YNL209W, strain ssb2, hits give low values 0.853 | S. cerevisiae deletion strains, locus YNL233W, strain BNI4, hits give low values 0.693 | S. cerevisiae deletion strains, locus YNL271C, strain bni1, hits give low values 0.889 | S. cerevisiae deletion strains, locus YNL298W, strain CLA4, hits give low values 0.887 | S. cerevisiae deletion strains, locus YNL307C, strain MCK1, hits give low values 0.521 | S. cerevisiae deletion strains, locus YNL322C, strain KRE1 (second series), hits give low values 0.814 | S. cerevisiae deletion strains, locus YNR052C, strain pop2, hits give low values 0.864 | S. cerevisiae deletion strains, locus YOL147C, strain pex11, hits give low values 0.703 | S. cerevisiae deletion strains, locus YOR001W, strain rrp6, hits give low values 0.826 | S. cerevisiae deletion strains, locus YOR070C, strain gyp1, hits give low values 0.806 | S. cerevisiae deletion strains, locus YOR080W, strain dia2, hits give low values 0.889 | S. cerevisiae deletion strains, locus YOR083W, strain WHI5, hits give low values 0.79 | S. cerevisiae deletion strains, locus YOR106W, strain vam3, hits give low values 0.737 | S. cerevisiae deletion strains, locus YOR136W, strain idh2, hits give low values 0.876 | S. cerevisiae deletion strains, locus YOR144C, strain elg1, hits give low values 0.823 | S. cerevisiae deletion strains, locus YOR184W, strain ser1, hits give low values 0.557 | S. cerevisiae deletion strains, locus YOR265W, strain rbl2, hits give low values 0.85 | S. cerevisiae deletion strains, locus YOR270C, strain vph1, hits give low values 0.409 | S. cerevisiae deletion strains, locus YOR290C, strain snf2, hits give low values 0.589 | S. cerevisiae deletion strains, locus YOR316C, strain cot1, hits give low values 0.881 | S. cerevisiae deletion strains, locus YPL051W, strain arl3, hits give low values 0.725 | S. cerevisiae deletion strains, locus YPL078C, strain atp4, hits give low values 0.513 | S. cerevisiae deletion strains, locus YPL106C, strain sse1, hits give low values 0.769 | S. cerevisiae deletion strains, locus YPL240C, strain hsp82, hits give low values 0.833 | S. cerevisiae deletion strains, locus YPR119W, strain clb2, hits give low values 0.888 | S. cerevisiae deletion strains, locus YPR163C, strain tif3, hits give low values 0.72 | S. cerevisiae deletion strains, locus YPR167C, strain met16, hits give low values 0.851 | S. cerevisiae deletion strains, strain wtn01, hits give low values 0.757 | S. cerevisiae strains, strain wild type, hits give low values 0.896
